Sampled rows, rich in hits. Any-hit rate of the full collection: about 1.8%.
PTHR1 ag: qHTS for PTHR1 Agonists: Primary Screen; Parathyroid hormone/parathyroid hormone-related peptide receptor (Homo sapiens), Q03431; 410,000 tested, 0.075% active; Potency, µM (titrated, usually from 115 µM), most hits filed as activators; AID 743266, 2014; HEK293 GP2 PTHR1 cells, GloSensor cAMP luminescence, 1 h; also: nearly all actives have a fitted effect of over 55% in size
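HEK-293-derived GP2 cells expressing PTHR1 and a GloSensor cAMP reporter, 3,000/well, plated overnight, given luciferin plus IBMX (each 0.5 mM as added) for 1 h at 37 °C, then compound for 1 h at 37 °C. Luminescence was read after 15 min at room temperature.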
TSHR antagonist: Antagonists of the Thyroid Stimulating Hormone Receptor: HTS campaign; Thyrotropin receptor (Homo sapiens), P16473; TSHR-expressing cells, TSH-stimulated cAMP HTRF, 2 h; active compounds read low; activity change, negative = inhibition, % at 11.5 µM; 330,000 tested, 0.2% active; AID 504810, 2011;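 active = activity change below a set negative limit, meaning inhibition stronger than a set level, cut at about -70% in these data; inconclusive = activity change between two set negative limits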
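Cell-based HTRF cAMP assay; TSHR cells + compound, TSH EC80 (4nM final), 2 h, 37 deg C. Lysis with anti-cAMP cryptate and cAMP-d2, 30 min RT, read 665/620 nm.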
GLP-1R agonist: qHTS of GLP-1 Receptor Agonists; Glucagon-like peptide 1 receptor (Homo sapiens), P43220; HEK293 GLP-1R CRE-luciferase, luminescence, 4-6 h; cells express a hypersensitive GLP-1R form; Potency, µM (highest dose often 45.6 µM), actives largely listed as activators; 380,000 tested, 0.007% active; AID 624172, 2012
Target sequence (P43220 whole entry, looked up): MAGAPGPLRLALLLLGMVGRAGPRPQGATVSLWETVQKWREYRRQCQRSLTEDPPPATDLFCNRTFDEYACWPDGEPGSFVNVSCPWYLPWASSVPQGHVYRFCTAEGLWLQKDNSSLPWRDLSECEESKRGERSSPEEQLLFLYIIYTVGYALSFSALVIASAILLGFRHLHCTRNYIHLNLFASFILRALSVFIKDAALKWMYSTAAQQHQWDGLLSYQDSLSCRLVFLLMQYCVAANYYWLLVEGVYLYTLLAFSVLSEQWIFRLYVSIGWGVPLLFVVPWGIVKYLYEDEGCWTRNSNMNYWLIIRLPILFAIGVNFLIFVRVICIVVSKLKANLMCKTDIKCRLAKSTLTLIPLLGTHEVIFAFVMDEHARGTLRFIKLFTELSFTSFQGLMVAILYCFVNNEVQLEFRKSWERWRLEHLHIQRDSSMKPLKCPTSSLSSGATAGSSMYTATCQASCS
GLP1R inv ag: qHTS of GLP-1 Receptor Inverse Agonists (Inhibition Mode) | Glucagon-like peptide 1 receptor (Homo sapiens), P43220 | HEK293 GLP-1R CRE-luciferase, luminescence, 24 h; GLP-1R form is constitutively active | Potency, µM (highest dose often 38.3 µM), usual class: inhibitors | 410,000 tested, 1.6% active | AID 624417, 2012; also: nearly all actives have a fitted effect of over 55% in size
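HEK293 cells stably co-expressing a cAMP-responsive luciferase reporter and constitutively active GLP-1R were seeded, incubated 12 h, then exposed to compounds for 24 h at 37 C. Luminescence was read 12 min after detection reagent; inverse agonists lower signal.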
HEK293 tox: qHTS of GLP-1 Receptor Inverse Agonists: Cytotox Screen. HEK293 cAMP-luciferase reporter cells, luminescence, 24 h. Potency, µM (highest dose often 38.3 µM), usual class: inhibitors. 410,000 tested, 0.13% active;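 also: loss of luciferase light is scored as toxicity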
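To flag toxic compounds, the library was rerun on cells for 24 hr at 37 deg C and 5% CO2. Viability-linked luminescence was captured 12 min after adding luciferase detection reagent.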
Hits are given with their value. Unless noted, calls follow the shape of the dose curve; as a rule, active = well fitted curve in the direction sought with a large enough effect; inconclusive = small, poorly fitted or top-dose-only effect, or another doubt; inactive = no such curve, though single readings can be large; an effect the other way counts as inactive or inconclusive.

Screening COc1cccc(NC(=O)CCc2nc(-c3ccccc3F)no2)c1 returned PTHR1 ag inactive, TSHR antagonist inactive, GLP-1R agonist inactive, GLP1R inv ag inactive and HEK293 tox inactive.
`CCCOc1ccc(-c2cn3ccccc3n2)cc1` gave PTHR1 ag inactive, TSHR antagonist inactive, GLP-1R agonist inactive, GLP1R inv ag 7.1µM and HEK293 tox inactive.
`COc1ccc(N2C(=O)C(CN3CCCCC3)C2c2ccccc2)cc1` (centres undefined) gave PTHR1 ag inactive, TSHR antagonist inactive, GLP-1R agonist inactive, GLP1R inv ag inconclusive and HEK293 tox inactive.
Screening CCn1c(=O)c2cc(C(=O)N(CC(C)C)CC(C)C)sc2c2ccccc21 returned PTHR1 ag inactive, GLP-1R agonist inactive, GLP1R inv ag inactive and HEK293 tox inactive.
`CCN(CC)CCCNC(=O)c1oc2ccc(S(=O)(=O)N3CC(C)CC(C)C3)cc2c1C` (centres undefined) gave PTHR1 ag inactive, TSHR antagonist inactive, GLP-1R agonist inactive, GLP1R inv ag 1.41µM and HEK293 tox inconclusive.
COc1cc(NC(=O)CCn2cnc3ccccc3c2=O)cc(OC)c1 was read as PTHR1 ag inactive, GLP-1R agonist inactive, GLP1R inv ag inactive and HEK293 tox inactive.
For COc1ccccc1N1CCN(c2nc3ccc(C)cc3nc2-n2nc(C)cc2C)CC1 the results were PTHR1 ag inactive, GLP1R inv ag inconclusive and HEK293 tox inactive.
Screening Cc1c(C)c2c(c(C)c1OC(=O)CCC(=O)O)CC[C@@](C)(CCC[C@H](C)CCC[C@H](C)CCCC(C)C)O2 returned GLP-1R agonist inactive.
Screening O=S(=O)(c1ccc(OCC2CO2)cc1)c1ccc(OCC2CO2)cc1 (centres undefined) returned PTHR1 ag inactive, TSHR antagonist inactive, GLP-1R agonist inactive, GLP1R inv ag 10µM and HEK293 tox inconclusive.
`COc1ccc(NC2=NC(=S)N(c3ccccc3C)C23CCCCC3)cc1` gave PTHR1 ag inactive, TSHR antagonist inactive, GLP-1R agonist inactive, GLP1R inv ag 7.9µM and HEK293 tox inactive.
`O=C(NOCc1ccccc1)c1ccc(Cl)cc1` gave PTHR1 ag inactive, TSHR antagonist inactive, GLP-1R agonist inactive, GLP1R inv ag inconclusive and HEK293 tox inactive.
`COc1ccc(NC(=O)[C@H](Cc2c[nH]c3ccccc23)NC(=O)[C@@H]2Cc3ccccc3CN2)cc1` gave PTHR1 ag inactive, TSHR antagonist inactive, GLP-1R agonist inactive, GLP1R inv ag 5.6µM and HEK293 tox inactive.
Screening COc1ccc(-c2nc(-c3ccccc3)c(-c3cc([N+](=O)[O-])ccc3C)[nH]2)cc1OC returned PTHR1 ag inactive, TSHR antagonist inactive, GLP-1R agonist inactive, GLP1R inv ag 5.62µM and HEK293 tox inactive.
CSc1ccc(CN(C)C(=O)C23CC4CC(CC(Cl)(C4)C2)C3)cc1 was read as PTHR1 ag inactive, TSHR antagonist inactive, GLP-1R agonist inactive, GLP1R inv ag 10µM and HEK293 tox inactive.
Cc1ccc(S(=O)(=O)c2cn(CC(=O)Nc3ccc4c(c3)OCO4)c3ccccc3c2=O)cc1C was read as PTHR1 ag inconclusive, GLP-1R agonist inactive, GLP1R inv ag inactive and HEK293 tox inactive.
For O=C(OCc1cn([C@@H]2CN(C(=O)C3CCCCC3)[C@@H](c3ccccc3)C[C@H]2O)nn1)c1ccccc1 the results were PTHR1 ag inactive, GLP-1R agonist inactive, GLP1R inv ag inactive and HEK293 tox inactive.
Screening CC(NCc1ccc(OCc2ccc(Cl)cc2)cc1)C(O)c1ccccc1 (centres undefined) returned PTHR1 ag inactive, TSHR antagonist inactive, GLP-1R agonist inactive, GLP1R inv ag 10µM and HEK293 tox inconclusive.
Screening Cc1cccc(-n2ncc3c(NC4CCCCC4)ncnc32)c1 returned PTHR1 ag inactive, TSHR antagonist inactive, GLP-1R agonist inactive, GLP1R inv ag inconclusive and HEK293 tox inactive.
For CCc1ccc(CNC(=O)C(C)n2ccc3cc(S(=O)(=O)N4CCCCCC4)ccc32)cc1 (centres undefined) the results were PTHR1 ag inactive, GLP1R inv ag 10µM and HEK293 tox inactive.
CCCNC(=O)c1onc(CSc2ccc(Cl)cc2)c1C(=O)NCCC(C)C was read as PTHR1 ag inactive, GLP-1R agonist inactive, GLP1R inv ag 10µM and HEK293 tox inactive.
For Cc1[nH]c2ccc(F)cc2c1CCN(Cc1cccnc1)C(=S)Nc1cccc(F)c1 the results were PTHR1 ag inactive, TSHR antagonist inactive, GLP-1R agonist inactive, GLP1R inv ag 10µM and HEK293 tox inactive.
Screening CCN(CC)CCC#CC(O)(c1ccccc1)c1ccccc1 returned PTHR1 ag inactive, TSHR antagonist inactive, GLP-1R agonist inactive, GLP1R inv ag inconclusive and HEK293 tox inactive.
Screening CCCOc1ccc(C2C(=O)N(C3CCCCC3)CC(=O)N2CCC2=CCCCC2)cc1OC (centres undefined) returned PTHR1 ag inactive, GLP1R inv ag inactive and HEK293 tox inactive.
`CC(C)c1ccc(NC(=O)N2CCN(S(=O)(=O)c3ccccc3)CC2)cc1` gave PTHR1 ag inactive, TSHR antagonist inactive, GLP-1R agonist inactive, GLP1R inv ag 5.6µM and HEK293 tox inactive.
For Cc1ccc(C(c2nnnn2Cc2ccccc2)N2CCN(Cc3ccccc3)CC2)cc1 (centres undefined) the results were PTHR1 ag inactive, TSHR antagonist inactive, GLP-1R agonist inactive, GLP1R inv ag 10µM and HEK293 tox inactive.
For NS(=O)(=O)c1ccc(NCc2ccccc2OCc2ccccc2F)cc1 the results were PTHR1 ag inactive, TSHR antagonist inactive, GLP-1R agonist inactive, GLP1R inv ag inactive and HEK293 tox inactive.
For COC(=O)c1cc2sc(Cl)cc2n1Cc1nc(-c2ccccc2F)oc1C the results were PTHR1 ag inactive, GLP1R inv ag inactive and HEK293 tox inactive.
Screening CCOC(=O)c1ccc(N/C(=N\S(=O)(=O)c2ccccc2C)c2ccccc2)cc1 returned PTHR1 ag inactive, TSHR antagonist inactive, GLP-1R agonist inactive, GLP1R inv ag inconclusive and HEK293 tox inactive.
`CC(C)CNC1=C(C(=S)Nc2ccccc2)C(=O)CC(C)(C)C1` gave PTHR1 ag inactive, TSHR antagonist inactive, GLP-1R agonist inactive, GLP1R inv ag 3.98µM and HEK293 tox inactive.
CCC1CCCCN1S(=O)(=O)c1ccc(NC(=O)c2cccnc2)cc1 (centres undefined) was read as PTHR1 ag inactive, TSHR antagonist inactive, GLP-1R agonist inactive, GLP1R inv ag inconclusive and HEK293 tox inactive.
`CO/N=C(/CNC(=O)c1cccc(Cl)c1)c1ccc(Cl)cc1` gave PTHR1 ag inactive, TSHR antagonist inactive, GLP-1R agonist inactive, GLP1R inv ag 11µM and HEK293 tox inactive.
